{"source": "PubChem BioAssay (EPA / NIEHS)", "note": "Active and inactive are the calls of the source. How the source made its calls: active means hit-call score of the fitted dose curve at least 0.9, where 1 is the maximum; inactive means score below 0.9."}
{"assay": "ATG_M_61_CIS: Attagene CIS-FACTORIAL HepG2 Assay for M61 Transcription Factor (Internal Marker) (AID 2282937)", "settings": "HepG2 Attagene CIS-FACTORIAL M61 internal marker reporter; actives raise or lower the signal", "experimental": "ATG_CIS is a cell-based, multiplexed-readout assay that uses HepG2, a human liver cell line, with measurements taken at 24 hours after chemical dosing in a 24-well plate.ATG_M_61_CIS is one of 52 assay component(s) measured or calculated from the ATG_CIS assay. It is designed to make measurements of mRNA induction, a form of inducible reporter, as detected with fluorescence intensity signals by Reverse transcription polymerase chain reaction (RT-PCR) and Capillary electrophoresis technology.Data from the assay component ATG_M_61_CIS was analyzed into 1 assay endpoint. This assay endpoint, ATG_M_61_CIS, was analyzed with bidirectional fitting relative to DMSO as the negative control and baseline of activity. Using a type of inducible reporter, measures of mRNA for gain or loss-of-signal activity can be used to understand the background control at the transcription factor-level as they relate to the gene . Furthermore, this assay endpoint can be referred to as a secondary readout, because this assay has produced multiple assay endpoints where this one serves a background control function. To generalize the intended target to other relatable targets, this assay endpoint is annotated to the background measurement intended target family, where the subfamily is internal marker.\nHuman liver HepG2 cells are transiently transfected with multiple reporter transcription units (MRTUs) in 6-well plates using FuGene 6 reagent (Roche; 3 ml FuGene/1 mg DNA). The MRTU constructs are regulated by a cis-regulating element (promoter). […] A major difference between the CIS and TRANS system is that in CIS activities of endogenous TFs are measured, whereas the TRANS assay evaluates changes in activities of exogenous, chimeric NR-Gal4 proteins. […] At the end of 24 hour incubation, total RNA was isolated using TriZol reagent (Invitrogen). The isolated RNA is then reverse-transcribed using oligo(dT) primer and Mo-MLV reverse transcriptase (Invitrogen) with DNAse I (Ambion) treatment for 30 min. The one-tenth of the produced cDNA was amplified by PCR using Taq DNA polymerase (Invitrogen) and two reporter sequence-specific primers. The PCR products were fluorescently labeled by primer extension with 6-arboxyfluorescein (6-FAM) 5'-labeled reporter sequence-specific primer (2 min at 95 C, 20 s at 68 C and 10 min at 72 C) and these products were digested with 5U of HpaI (New England Biolabs) for 2h at 37 C. The fragments were purified using Qiaquick PCR columns (Qiagen), analyzed on an ABI 3130xL genetic analyzer (Applied Biosystems) with peak positions identified by using a set of X-rhodamine (ROX)-labeled MapMarker1000 molecular weight standards (BioVentures). The raw capillary electrophoresis data was processed using Attagraph software (Attagene)."}
{"smiles": "CC(=O)CC(=O)N(C)C", "outcome": "inactive"}
{"smiles": "O=C(C=Cc1ccccc1)OCCCc1ccccc1", "outcome": "inactive"}
{"smiles": "CC1=C(C=O)C(C)(C)CCC1", "outcome": "inactive"}
{"smiles": "NNC(=O)OCc1ccccc1", "outcome": "inactive"}
{"smiles": "CC(=O)CCc1ccc(O)cc1", "outcome": "inactive"}
{"smiles": "c1ccc2scnc2c1", "outcome": "inactive"}
{"smiles": "O=S(=O)(O)c1cc(S(=O)(=O)O)c2c(N=Nc3ccccc3)c(O)ccc2c1", "outcome": "inactive"}
{"smiles": "CN(C)c1ccc(C=O)cc1", "outcome": "inactive"}
{"smiles": "CC1=CC[C@@H]2C[C@H]1C2(C)C", "outcome": "inactive"}
{"smiles": "CC(C)CCOC(=O)CC(C)C", "outcome": "inactive"}
{"smiles": "CCCCCCCCCC(=O)OCC", "outcome": "inactive"}
{"smiles": "O=c1cc(-c2ccc(O)cc2)oc2cc(O)cc(O)c12", "outcome": "inactive"}
{"smiles": "C=CCOCC(O)CO", "note": "(stereo not given)", "outcome": "inactive"}
{"smiles": "Cc1cc(N)n(-c2ccccc2)n1", "outcome": "inactive"}
{"smiles": "CC(C)C(=O)c1ccccc1", "outcome": "inactive"}
{"smiles": "COc1ccc(N)c(C)c1", "outcome": "inactive"}
{"smiles": "CC(=O)OC(C)(C)C1CC=C(C)CC1", "note": "(stereo not given)", "outcome": "inactive"}
{"smiles": "CCCCOCC(C)OCC(C)O", "note": "(stereo not given)", "outcome": "inactive"}
{"smiles": "CCCCCCCCOS(=O)(=O)O", "outcome": "inactive"}
{"smiles": "CCCc1ccc(N)cc1", "outcome": "inactive"}
{"smiles": "CCOC(=O)C(=O)OCC", "outcome": "inactive"}
{"smiles": "CCCCC(CC)COCCO", "note": "(stereo not given)", "outcome": "inactive"}
{"smiles": "CCC(=O)OCC=Cc1ccccc1", "outcome": "inactive"}
{"smiles": "C=C(C)C(=O)OCCC[Si](OC)(OC)OC", "outcome": "inactive"}
{"smiles": "CC(C)CCCC(C)(C)O", "outcome": "inactive"}
{"smiles": "CCCCCCOC(C)=O", "outcome": "inactive"}
{"smiles": "CC1=CCC(=C(C)C)CC1", "outcome": "inactive"}
{"smiles": "CC12CCC(C1)C(C)(C)C2O", "note": "(stereo not given)", "outcome": "inactive"}
{"smiles": "CCCCCCCCCCCCN1CCOCC1", "outcome": "inactive"}
{"smiles": "CCCCCC1C(=O)CCC1CC(=O)OC", "note": "(stereo not given)", "outcome": "inactive"}
{"smiles": "CC(C)=CC(=O)O", "outcome": "inactive"}
{"smiles": "CCCC[N+](C)(CCCC)CCCC", "outcome": "inactive"}
{"smiles": "CC/C=C\\CCOC(=O)C(C)C", "outcome": "inactive"}
{"smiles": "C1=COCCC1", "outcome": "inactive"}
{"smiles": "CC(C)Cc1ccc(C(C)C(=O)O)cc1", "note": "(stereo not given)", "outcome": "inactive"}
{"smiles": "Cc1cccc(C)c1", "outcome": "inactive"}
{"smiles": "CC(O)COCC(C)O", "note": "(stereo not given)", "outcome": "inactive"}
{"smiles": "CCCCCC(=O)O[C@]1(C(C)=O)CC[C@H]2[C@@H]3CCC4=CC(=O)CC[C@]4(C)[C@H]3CC[C@@]21C", "outcome": "inactive"}
{"smiles": "CCC(=O)OC(C)(C)C1CC=C(C)CC1", "note": "(stereo not given)", "outcome": "inactive"}
{"smiles": "CCCCOCCOC(=O)c1ccccc1C(=O)OCCOCCCC", "outcome": "inactive"}
